Here are results for 40 molecules from PubChem BioAssay (NCI).

About 83,000 compounds went through this panel and 20% of them were active in at least one assay; those are over-represented in the sample as a whole.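 Method: cells in 96-well plates; compound added at one concentration; 48 h incubation; percent growth measured; values under 10 scored active.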 Activity calls are given as the source filed them.

The assay has as its system EKVX NSCLC. The experiment in a line: NCI-60 one-dose screen, 48 h (100 = growth as untreated, 0 = no growth, -100 = all killed). As to conditions: 10 µM. As for the experimental part: Growth inhibition of the EKVX human Non-Small Cell Lung tumor cell line is measured as a screen for anti-cancer activity. Cells are grown in 96 well plates and exposed to the test compound for 48 hours. Compounds are tested at a single concentration, which is 10^-5 M for most compounds. The reported endpoint is percent growth (GI% or GIPRCNT), where numbers from 0 - 100% represent growth inhibition, and numbers from -100% - 0 represent cell death. For example, a value of 40 represents 60% growth inhibition. A value of 0 means no net growth occurred over the course of the experiment. A value of -40 indicates 40% of cells at the beginning of the experiment died by the end of the experiment. A value of -100 means all cells are dead at the end of the experiment.
NCI-60 Human Tumor Cell Lines Screen was performed using the standard one-dose NCI protocol, which is described in more detail at https://dtp.cancer.gov/discovery_development/nci-60/default.htm.
Compounds with GIPRCNT values below 10 were considered active. Activity score was based on GIPRCNT using the following formula: […]
Score is 0 for GIPRCNT values of 100 or above, 50 for GIPRCNT values of 0, and 100 for GIPRCNT values of -100.
As to `CCCCCCCCCCCCc1ccc(C(=O)/C=C/C(=O)O)cc1`, the growth is 99.9% (inactive). Under `O=c1cc(CSc2nnc(-c3ccccc3)n2-c2ccc(F)cc2)c2ccc3ccccc3c2o1` stands 95.3% (inactive).

Take `COc1ccc(-c2ccccc2)cc1C(=O)c1ccc(-c2ccccc2)cc1`: the growth is 88.8% (inactive). Take `COc1cccc(C(=O)N(c2ccc(F)c(F)c2)C(C(=O)NC(C)(C)C)c2cc3c(C)cc(C)cc3nc2Cl)c1` (stereo not given): the growth was 54.5% (inactive). Turning to `CCCCCCN=C(N)CCCCCCCCCCC(N)=NCCCCCC`, the growth was 34.6% (inactive). Under `Oc1ccc(/C=N\Nc2ccccn2)c(O)c1` stands 33% (inactive); under `[O-]c1c[n+](-c2ccc(Cl)cc2)no1`, 103% (inactive); under `COCCOC(=O)NC(=O)Nc1ccc(/C(=N/O)c2ccc(Cl)cc2)cc1`, 29.6% (inactive).

Turning to `N#C/C(=C\N1C(=O)/C(=C/c2cccc([N+](=O)[O-])c2)SC1=S)c1nc2ccccc2s1`, the growth was 81% (inactive).

On to `CCOc1nc(-c2ccccc2)cc2c(O)c(C(=O)N/N=C/c3ccc(OC)cc3)[nH]c(=O)c12`, for which the growth was 99.7% (inactive).

Turning to `CC(=O)Nc1nc(C)c(C(=O)N/N=C/c2cccn2C)s1`, the growth is 103% (inactive). Take `CCn1nc(-c2ccccn2)c2cccnc2c1=S`: the growth is 59.9% (inactive). In the case of `C[C@@H]1C(=O)N(C[C@H](Cc2ccccc2)NC(=O)OCc2ccccc2)[C@]1(Cc1ccccc1)C(=O)OCc1ccccc1` it was 34% (inactive); in that of `COC(=O)c1ccc(Cn2ccc(=O)[nH]c2=O)cc1`, 116% (inactive); in that of `Nc1nc(SCC#CCCl)c2[nH]cnc2n1`, 54.4% (inactive). As to `N#CN1CC[C@H](C(=O)Nc2ncc(-c3ccccc3)s2)C1`, the growth was -0.13% (active). In the case of `O=C1c2cc(Cl)ccc2-c2c(O)cc(Cl)cc21` it was 72.1% (inactive); in that of `COc1ccc(Cn2cc3c(c2-c2cc(OC)c(OC)c(OC)c2)CCc2cnoc2-3)cc1N`, 27.4% (inactive). Under `COc1ccc2c(c1)/C(=C/c1cc(OC)c(OC)c(OC)c1)C(=O)N2C` stands 47.3% (inactive); under `O=C(c1ccccc1)C(Nc1ccccc1)c1ccccc1` (stereo not given), 86.2% (inactive); under `CCc1c(C)[nH]c(=O)c(C(N)=O)c1C#N`, 103% (inactive). In the case of `CN(C)CCCN1c2ccccc2Sc2ccc(C(F)(F)F)cc21` it was 43.4% (inactive); in that of `COC(=O)CCCCCCCCC(C)c1ccc(C(C)=O)cc1` (stereo not given), 95.3% (inactive). In the case of `COc1cc(OC)cc(-c2n/c(=C\c3c(O)[nH]c4ccc(OC)cc34)cc3c2=Nc2ccccc2-3)c1`, the growth is 96.6% (inactive). In the case of `CCOC(=O)c1c(C(F)(F)F)n([O-])c2ccc(OC)cc2[n+]1=O` it was 9.51% (active). In the case of `O=C(NCc1cn(Cc2cccc(Oc3ccccc3)c2)nn1)c1cccnc1Nc1ccccc1` it was 58.7% (inactive); in that of `CNC(=O)c1cc(Oc2ccc(NC(=O)Nc3ccc(Cl)c(OC4CCCCC4)c3)c(F)c2)ccn1`, 27.7% (inactive); in that of `CCCCCCCCCCSC(=N)N` (tested in a mixture with another compound), 74.8% (inactive). In the case of `NC1CCC(Nc2nc(NCc3ccc(-c4cccs4)nc3)c3ncn(C4CCCC4)c3n2)CC1` (stereo not given) it was -17% (active); in that of `CC(C)(C)c1ccc(OCCCCCCN2CCNCC2)cc1`, 69.9% (inactive). Take `O=C1CC[C@@H](C(=O)N[C@H]2CSSC[C@@H](C(=O)N/C=C/c3ccc(O)cc3)NC(=O)[C@H](Cc3ccccc3)NC(=O)[C@@H]3CCCN3C(=O)[C@@H]3CCCN3C2=O)N1`: the growth is 95% (inactive). With `CCN(CC)c1ccc(/C=C/C2=[N+](C)c3ccccc3C2(C)C)c(C)c1`, the growth is 10.6% (inactive). Under `C=CCNCCCN1C(=O)c2ccc3c4c(ccc(c24)C1=O)C(=O)N(CCCNCC=C)C3=O` stands -78.7% (active); under `CCCCCC(CCC)COC(=O)c1ccc(OC)cc1` (stereo not given), 100% (inactive). Turning to `O=C(COc1ccc(Cl)cc1Cl)Oc1coc(CSc2nc3ccccc3s2)cc1=O`, the growth is 106% (inactive). In the case of `CC(=O)CS(C)(=O)=O` it was 93.6% (inactive); in that of `O=C(O)CCCCSCCCCC(=O)O`, 106% (inactive); in that of `CC(CNC(Cc1ccccc1)c1ccccc1)NC(Cc1ccccc1)c1ccccc1` (stereo not given), 26.8% (inactive). Consider `CCOC(=O)Nc1ccc2c(c1)C(=O)N(CC)c1ccccc1O2`, for which the growth is 32.8% (inactive). Under `COC(=O)[C@]12CC[C@@H](C)[C@H](C)[C@@H]1C1=CC[C@@H]3[C@@]4(C)CC(=O)[C@H](O)[C@@](C)(CO)[C@@H]4C(=O)C[C@@]3(C)[C@]1(C)CC2` stands 3.1% (active).
